Shown is part of a subset that was picked to be rich in hits.
mHTT CaM bind – disrupts binding of mutant huntingtin to calmodulin; AlphaScreen His-mHTT/GST-CaM binding, luminescence; AID 1671202; actives 3.6% (n = 190,000); inhibition, % at 15 µM
Pf apPOL block – Pf-apPOL DNA polymerase inhibition; Recombinant Pf-apPOL, molecular beacon fluorescence, 1.5 h; inhibition, % at 10 µM; actives 0.25% (n = 210,000); AID 1794808
Of the large screens only hits and unclear results are named; the others gave an inactive call; ! = not confirmed by another sample. Rule as the data show it: active = inhibition above about 50%; inactive = the rest.

O=C(Nc1ccc2c(c1)OCCO2)C1CCCN(c2cnn(Cc3ccccc3)c(=O)c2)C1 (stereo unspecified)	none
O=S(=O)(NCc1csc2ccc(Cl)cc12)c1ccc(Cl)cc1	none (no result: mHTT CaM bind)
NS(=O)(=O)c1ccc(NC(=O)CSc2nc(O)cc(=O)n2-c2ccccc2)cc1	none
CCN1c2cc(C)ccc2-n2cccc2C12CCN(C(=O)c1ccc(OC)cc1)CC2	mHTT CaM bind 94
Cc1sc2[nH]c(=S)n(C)c(=O)c2c1C	none (no result: Pf apPOL block)
O=C1Nc2ccccc2Oc2cc([N+](=O)[O-])cc(Oc3ccc(Cl)cc3)c21	mHTT CaM bind 51
Cc1ccc(NC(=O)N2CCn3c(C)ccc3C2C(C)C)cc1C (stereo unspecified)	none
CCn1c(=O)c(N2CCCC(C(=O)NCCCN3CCCCCC3)C2)nc2ccccc21 (stereo unspecified)	mHTT CaM bind 94
CNC(=O)C(=O)NCc1ccc(F)cc1	none
Cc1cccc2sc(N(CCCN(C)C)C(=O)c3ccccc3Br)nc12	mHTT CaM bind 96.3
O=C(CN1C(=O)CCC1=O)Nc1ccc2c(c1)CN(C(=O)c1cccs1)CC2	none
CCOc1ccccc1C1CC(c2ccc(Br)cc2)Nc2nc(N)nn21 (stereo unspecified)	mHTT CaM bind 99
O=C(NC1CCc2[nH]c3ccc(Br)cc3c2C1)C1CC=CCC1 (stereo unspecified)	mHTT CaM bind 98
Cc1cc(C)c(S(=O)(=O)Nc2ncccc2C)c(C)c1	Pf apPOL block 100
COc1cc(OC)c(C2SCCN2S(=O)(=O)c2ccc(Cl)cc2)cc1OC (stereo unspecified)	none
Cc1cc(O)cc2c1C(=O)C(=Cc1cc3ccccc3o1)O2	mHTT CaM bind 55
Cc1ccccc1-c1nocc1C(N)=O	none
CC(C)(C)n1nc2c(c1NC(=O)c1ccc([N+](=O)[O-])cc1)CSC2	mHTT CaM bind 66.0
CCC1CCc2c(sc(NC(=O)c3ccc4c(c3)OCO4)c2C(N)=O)C1 (stereo unspecified)	none
Cc1ncsc1CN1CCC(c2nncn2-c2ccccc2)CC1	none
O=C(NCC1CCCO1)N1CCCn2nc(-c3cccc(Cl)c3)cc2C1 (stereo unspecified)	none
O=C1CCC(=O)N1c1ccc(NC2CCCc3ccccc32)c([N+](=O)[O-])c1 (stereo unspecified)	mHTT CaM bind 66
COc1cccc(NC(=O)CN2CCc3ccccc3C2C(=O)N2CCC(C)CC2)c1 (stereo unspecified)	none
O=C(Nc1ccc(F)c(F)c1)c1cc(S(=O)(=O)N2CCOCC2)ccc1F	none
Cc1cc2[nH]c(C(=O)Nc3cccc(C)c3C)c(CN3CCOCC3)c2s1	mHTT CaM bind 53
COc1cc(CN2COc3ccc4c(c3C2)OC(=Cc2ccccc2)C4=O)cc(OC)c1OC	none
CCc1cccc2c1NC(c1ccc(OC)c([N+](=O)[O-])c1)C1CC=CC21 (stereo unspecified)	mHTT CaM bind 59.0
COc1cccc(C(=O)N2CCCC(c3nnc(-c4ccccc4)o3)C2)c1 (stereo unspecified)	none
CC(C)N1C/C(=C\c2cccs2)C(=O)/C(=C/c2cccs2)C1	mHTT CaM bind 54!
Cc1ccc(CNC(=O)C2CCN(c3cncnc3N3CCOCC3)CC2)cc1C	none
COc1cc(/C=C2/SC(=N)NC2=O)ccc1OCc1ccccc1	none
Cc1ccc(C(C(=O)Nc2ccc3c(c2)OCO3)N(C)C(=O)Cc2c[nH]c3ccccc23)cc1 (stereo unspecified)	mHTT CaM bind 93
O=C(Nc1ccccc1Cl)N1CC2CCCN2c2ccccc21 (stereo unspecified)	mHTT CaM bind 81.4
COc1ccc(C2C(C(=O)Nc3ccccc3)=C(C)Nc3nnnn32)cc1OC (stereo unspecified)	none
CC1=NN(c2cc(Cl)c(S(=O)(=O)O)cc2Cl)C(=O)C1	none
Cc1ccsc1-c1nnc(CC(=O)N2CCc3ccccc3C2)o1	none
CCCc1c(C(=O)NCc2cc(F)cc3c2OCOC3)cnn1-c1ccccc1	none (no result: mHTT CaM bind)
Cn1ncc(N2CCCC(C(=O)Nc3ccc4c(c3)OCO4)C2)cc1=O (stereo unspecified)	mHTT CaM bind 71.9
CCCCC(CC)CNC(CC(=O)Nc1ccc(O)cc1)C(=O)O (stereo unspecified)	none
Cc1ccc(-c2ccc(CN3C(C(C)C)C(=O)N(Cc4cn(CC5CCCCC5)nn4)CCS3(=O)=O)cc2)cc1 (stereo unspecified)	none
COc1cccc(/C=C2\C(=O)Nc3ccc(Br)cc32)c1OC	mHTT CaM bind 89.0
COc1ccc(C(=O)Oc2ccc3c(c2)OC(=Cc2ccc(OC)c(OC)c2OC)C3=O)cc1	none
COCCOC(=O)c1c(C)oc2ccc(OCc3ccc(C(=O)OC)o3)cc12	none
O=C(CN1CCOCC1)Nc1sc2c(c1C(=O)Nc1ccc(Cl)cc1)CCC2	none
Fc1ccc(CSc2nc(NCc3ccco3)c3ccccc3n2)cc1	none
O=C(Cn1cnc([N+](=O)[O-])c1[N+](=O)[O-])Nc1ccc(Cl)cc1	none
CC(C)(Oc1ccc(Cl)cc1)C(=O)Nc1ccncc1	none
O=C(NC1CCCC1)c1cn2c(n1)CCCC2	none
O=C(NC1CCCC1)c1cccc(-c2cnc(N3CCCCC3)nc2)c1	none
CCOc1cc(/C=C2/C(=O)N(c3ccc(C)c(C)c3)N=C2C)cc(I)c1O	mHTT CaM bind 72.0
O=C(CCc1ccccc1)Nc1cccc(C(=O)O)c1	none
O=C1NC(=O)/C(=C/c2ccc(Cl)c([N+](=O)[O-])c2)S1	none
Clc1ccc(-c2cn(-c3ccc(Br)cc3)c3[n+]2CCCS3)cc1	none
CSc1ccc(N2CC(c3nnc(NC(=O)c4cccc(C)c4)o3)CC2=O)cc1 (stereo unspecified)	none
O=C(O)COc1ccc2c(c1)OC(=Cc1cccc(Br)c1)C2=O	none
Cc1ccc(N=Cc2cc3c(cc2[N+](=O)[O-])OCO3)c(C)c1	mHTT CaM bind 76.0
COc1cccc(CNC(=O)CN(C)S(=O)(=O)c2ccc3[nH]c4c(c3c2)CCCC4)c1	none
Cc1ccc(OCC(=O)Nc2ccc(O)cc2)cc1C	none
CCN(CCCNC(=O)Cc1cn(C)c2ccccc12)c1ccccc1	mHTT CaM bind 53
COc1ccc(-c2nc3ccccc3o2)cc1NC(=O)c1ccc([N+](=O)[O-])cc1Cl	none
CN1C(=CC=Cc2cc[n+](CCO)c3ccccc23)Sc2ccccc21	mHTT CaM bind 95.2, Pf apPOL block 78.0
CCCn1c(=O)c(-c2ccc(C(=O)N(C)C)cc2)nc2ccccc21	none
COc1ccccc1NC(=O)C1CCCN(c2cnn(C)c(=O)c2)C1 (stereo unspecified)	none
COC(=O)c1ccc(Cl)cc1NC(=O)N1CCN(C)c2ccccc21	none
O=C(Nc1ccc(F)c(Cl)c1)N1CC2CCCN2c2ccccc21 (stereo unspecified)	none
CC(=O)N(Cc1ccc2c(c1)CN(C(=O)C(C)(C)C)CCO2)c1ccc(C)cc1	mHTT CaM bind 73.2
O=C(NCc1n[nH]c(=O)c2ccccc12)C1c2ccccc2Oc2ccccc21	none
COc1ccc(N=c2oc3c(C)ncc(CO)c3cc2C(=O)Nc2ccccc2)c(OC)c1	none
CCN(CC)C(=O)CC[C@H]1CC[C@]2(CCCN(S(=O)(=O)c3ccccc3)C2)O1	mHTT CaM bind 98.5
CCC(C(=O)O)N1C(=O)C(=Cc2ccc3c(c2)OCO3)SC1=S (stereo unspecified)	none
CCc1nc2c(NC(=O)c3cccc(Br)c3)cccn2n1	none
